Among the data in paper PMC7862700, “An all-to-all approach to the identification of sequence-specific readers for epigenetic DNA modifications on cytosine” are binding signal values, retold here.

What all share (assay): DAPPL (digital affinity profiling via proximity ligation, sequencing); 10 mM Tris-HCl pH 7.5, 50 mM NaCl, 1 mM DTT, 4% glycerol, room temperature, 30 min; GST-TFs on glutathione beads, 16-mer random dsDNA library, 0.1% formaldehyde crosslink after washing; high values mean tight binding
One experiment addresses T1, FLI1 (Homo sapiens, UniProt Q01543 1-452).
T1 sequence: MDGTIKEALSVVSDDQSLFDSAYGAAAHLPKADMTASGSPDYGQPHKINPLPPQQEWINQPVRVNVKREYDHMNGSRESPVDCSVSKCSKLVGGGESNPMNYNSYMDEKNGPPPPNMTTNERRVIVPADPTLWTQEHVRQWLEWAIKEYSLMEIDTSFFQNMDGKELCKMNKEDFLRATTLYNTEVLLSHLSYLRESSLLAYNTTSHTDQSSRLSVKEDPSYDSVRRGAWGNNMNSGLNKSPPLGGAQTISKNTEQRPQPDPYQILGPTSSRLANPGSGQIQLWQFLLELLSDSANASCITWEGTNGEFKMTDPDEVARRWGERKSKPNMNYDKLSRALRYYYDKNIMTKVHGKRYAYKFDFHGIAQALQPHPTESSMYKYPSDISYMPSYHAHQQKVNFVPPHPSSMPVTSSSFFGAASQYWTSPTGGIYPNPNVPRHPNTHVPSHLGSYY
As to conditions: protein: recombinant; tags: N-terminal GST; dsDNA, one strand shown. The method, boiled down: (§1)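 Binding signal is given per hexamer as its read frequency for a factor divided by its frequency in the tag-only sample. GST-fused human transcription factors were expressed in yeast, captured on glutathione beads, barcoded with DNA and pooled with that sample, then incubated with 200 nmole of a 16-mer random double-stranded DNA library in Tris/NaCl/DTT/glycerol buffer for 30 min at room temperature. The pools were then washed, crosslinked, proximity-ligated, amplified by PCR and sequenced on an Illumina NextSeq500.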

The target of a further experiment is T2, ELK1 (Homo sapiens, UniProt P19419 1-428).
T2 sequence: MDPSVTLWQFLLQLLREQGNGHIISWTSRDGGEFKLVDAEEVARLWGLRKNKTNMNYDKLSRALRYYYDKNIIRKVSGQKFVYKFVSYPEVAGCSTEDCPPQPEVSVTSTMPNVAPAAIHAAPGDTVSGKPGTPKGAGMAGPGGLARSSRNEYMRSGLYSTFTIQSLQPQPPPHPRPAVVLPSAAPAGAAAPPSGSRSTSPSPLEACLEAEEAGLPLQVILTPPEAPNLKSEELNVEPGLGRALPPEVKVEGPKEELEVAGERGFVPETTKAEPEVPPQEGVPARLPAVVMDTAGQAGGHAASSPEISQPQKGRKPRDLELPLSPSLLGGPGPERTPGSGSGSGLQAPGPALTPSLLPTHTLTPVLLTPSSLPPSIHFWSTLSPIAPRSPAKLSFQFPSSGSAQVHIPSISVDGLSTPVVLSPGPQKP
The settings on record: protein: recombinant; tags: N-terminal GST; dsDNA, one strand shown. The method, boiled down:
as §1

The target of a further experiment is T3, GABPA (Homo sapiens, UniProt Q06546 1-454).
T3 sequence: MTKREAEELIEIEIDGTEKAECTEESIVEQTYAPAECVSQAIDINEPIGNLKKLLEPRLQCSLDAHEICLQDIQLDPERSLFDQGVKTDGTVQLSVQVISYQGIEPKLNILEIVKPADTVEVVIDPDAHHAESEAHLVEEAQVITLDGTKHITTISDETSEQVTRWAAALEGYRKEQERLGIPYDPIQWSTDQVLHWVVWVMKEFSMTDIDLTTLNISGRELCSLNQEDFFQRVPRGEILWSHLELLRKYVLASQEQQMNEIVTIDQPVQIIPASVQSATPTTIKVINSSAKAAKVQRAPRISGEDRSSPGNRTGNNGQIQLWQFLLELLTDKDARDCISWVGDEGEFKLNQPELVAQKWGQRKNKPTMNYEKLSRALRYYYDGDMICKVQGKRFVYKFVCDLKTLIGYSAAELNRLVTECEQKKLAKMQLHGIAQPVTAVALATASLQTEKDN
The settings on record: protein: recombinant; tags: N-terminal GST; dsDNA, one strand shown. The method, boiled down:
as §1

The next experiment concerns the target T4, ERG (Homo sapiens, UniProt P11308 1-479).
T4 sequence: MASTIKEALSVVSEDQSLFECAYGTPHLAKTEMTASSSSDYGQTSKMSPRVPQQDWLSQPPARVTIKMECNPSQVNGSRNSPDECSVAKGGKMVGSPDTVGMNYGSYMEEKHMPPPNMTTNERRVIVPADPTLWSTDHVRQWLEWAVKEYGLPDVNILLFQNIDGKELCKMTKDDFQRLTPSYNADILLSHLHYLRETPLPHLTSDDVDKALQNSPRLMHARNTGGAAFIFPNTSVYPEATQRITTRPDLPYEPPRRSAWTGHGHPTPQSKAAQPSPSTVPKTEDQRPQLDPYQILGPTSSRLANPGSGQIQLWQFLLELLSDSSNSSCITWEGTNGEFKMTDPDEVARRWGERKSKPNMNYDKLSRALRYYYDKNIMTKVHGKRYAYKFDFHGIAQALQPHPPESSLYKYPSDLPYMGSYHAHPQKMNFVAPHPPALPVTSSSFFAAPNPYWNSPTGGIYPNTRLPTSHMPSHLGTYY
The settings on record: protein: recombinant; tags: N-terminal GST; dsDNA, one strand shown. The method, boiled down: as §1

Another experiment deals with ELF1 (Homo sapiens, UniProt P32519 1-619). As to conditions: protein: recombinant; tags: N-terminal GST; dsDNA, one strand shown. The method, boiled down:
as §1

The next experiment addresses T5, EHF (Homo sapiens, UniProt Q9NZC4 1-300).
T5 sequence: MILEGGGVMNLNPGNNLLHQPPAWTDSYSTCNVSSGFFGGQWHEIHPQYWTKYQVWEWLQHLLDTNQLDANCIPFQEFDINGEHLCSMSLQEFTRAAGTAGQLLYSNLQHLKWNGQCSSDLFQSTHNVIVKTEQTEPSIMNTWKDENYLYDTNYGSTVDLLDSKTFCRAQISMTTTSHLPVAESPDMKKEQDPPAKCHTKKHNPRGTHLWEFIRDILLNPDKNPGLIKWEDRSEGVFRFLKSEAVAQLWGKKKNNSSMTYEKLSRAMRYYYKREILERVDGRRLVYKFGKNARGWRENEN
The settings on record: protein: recombinant; tags: N-terminal GST; dsDNA, one strand shown. In short, it runs like this:
as §1

The target of the next experiment is SPI1 (Homo sapiens, UniProt P17947 1-270). The settings on record: protein: recombinant; tags: N-terminal GST; dsDNA, one strand shown. The method, boiled down: as §1
The next experiment concerns the target SPIB (Homo sapiens, UniProt Q01892 1-262). The settings on record: protein: recombinant; tags: N-terminal GST; dsDNA, one strand shown. The method, boiled down: as §1
The next experiment addresses T6, ELK3 (Homo sapiens, UniProt P41970 1-407).
T6 sequence: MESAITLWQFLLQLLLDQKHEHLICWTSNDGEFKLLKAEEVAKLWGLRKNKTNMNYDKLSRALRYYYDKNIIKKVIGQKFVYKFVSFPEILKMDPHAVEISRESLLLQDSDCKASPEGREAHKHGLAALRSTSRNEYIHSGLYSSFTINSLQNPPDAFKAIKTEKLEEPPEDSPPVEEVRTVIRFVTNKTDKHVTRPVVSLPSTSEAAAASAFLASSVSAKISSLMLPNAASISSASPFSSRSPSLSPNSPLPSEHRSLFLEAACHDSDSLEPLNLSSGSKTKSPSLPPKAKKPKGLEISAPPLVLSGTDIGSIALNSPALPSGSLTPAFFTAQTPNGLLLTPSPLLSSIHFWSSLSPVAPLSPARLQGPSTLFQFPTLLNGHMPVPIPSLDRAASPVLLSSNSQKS
The settings on record: protein: recombinant; tags: N-terminal GST; dsDNA, one strand shown. The method, boiled down:
as §1

In the next experiment the target is T7, FEV (Homo sapiens, UniProt Q99581 1-238).
T7 sequence: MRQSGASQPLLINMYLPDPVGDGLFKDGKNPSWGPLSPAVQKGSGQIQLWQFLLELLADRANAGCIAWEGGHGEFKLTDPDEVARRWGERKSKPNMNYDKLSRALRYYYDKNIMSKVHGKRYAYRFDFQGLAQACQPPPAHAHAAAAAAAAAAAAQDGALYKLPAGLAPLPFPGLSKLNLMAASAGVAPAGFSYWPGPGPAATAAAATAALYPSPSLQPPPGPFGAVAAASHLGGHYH
The settings on record: protein: recombinant; tags: N-terminal GST; dsDNA, one strand shown. The method, boiled down: as §1

The next experiment has as its target ETV5 (Homo sapiens, UniProt P41161 1-510). The settings on record: protein: recombinant; tags: N-terminal GST; dsDNA, one strand shown. The method, boiled down: as §1
Another experiment concerns the target HSF1 (Homo sapiens, UniProt Q00613 1-529). As to conditions: protein: recombinant; tags: N-terminal GST; chain copies: 3; dsDNA, one strand shown. The method, boiled down:
as §1

The target in a further experiment is T8, SPIC (Homo sapiens, UniProt Q8N5J4 1-248).
T8 sequence: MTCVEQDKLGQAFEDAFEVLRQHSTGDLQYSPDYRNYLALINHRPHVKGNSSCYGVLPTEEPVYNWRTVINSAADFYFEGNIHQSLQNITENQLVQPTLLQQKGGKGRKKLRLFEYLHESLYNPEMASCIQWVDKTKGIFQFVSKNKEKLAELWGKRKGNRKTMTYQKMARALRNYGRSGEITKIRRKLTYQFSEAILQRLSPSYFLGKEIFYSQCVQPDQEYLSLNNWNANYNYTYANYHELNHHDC
The settings on record: protein: recombinant; tags: N-terminal GST; dsDNA, one strand shown. The method, boiled down:
as §1

Another experiment has as its target ELF4 (Homo sapiens, UniProt Q99607 1-663). The settings on record: protein: recombinant; tags: N-terminal GST; dsDNA, one strand shown. In short, it runs like this:
as §1

A further experiment has as its target T9, ELK4 (Homo sapiens, UniProt P28324-2 1-405).
T9 sequence: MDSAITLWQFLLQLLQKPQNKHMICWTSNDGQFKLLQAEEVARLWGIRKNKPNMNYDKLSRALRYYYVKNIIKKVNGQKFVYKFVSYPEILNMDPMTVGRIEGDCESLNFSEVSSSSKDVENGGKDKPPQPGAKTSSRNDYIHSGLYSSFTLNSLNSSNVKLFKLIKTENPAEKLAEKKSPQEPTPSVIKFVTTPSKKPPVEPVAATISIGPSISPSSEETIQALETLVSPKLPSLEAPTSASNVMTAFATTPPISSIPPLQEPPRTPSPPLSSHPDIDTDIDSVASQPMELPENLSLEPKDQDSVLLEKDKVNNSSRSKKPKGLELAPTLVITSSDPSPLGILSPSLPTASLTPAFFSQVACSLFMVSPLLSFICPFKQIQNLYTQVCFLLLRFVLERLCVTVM
As to conditions: protein: recombinant; tags: N-terminal GST; dsDNA, one strand shown. In short, it runs like this: as §1

The target in the next experiment is T10, ETV2 (Homo sapiens, UniProt O00321 1-342).
T10 sequence: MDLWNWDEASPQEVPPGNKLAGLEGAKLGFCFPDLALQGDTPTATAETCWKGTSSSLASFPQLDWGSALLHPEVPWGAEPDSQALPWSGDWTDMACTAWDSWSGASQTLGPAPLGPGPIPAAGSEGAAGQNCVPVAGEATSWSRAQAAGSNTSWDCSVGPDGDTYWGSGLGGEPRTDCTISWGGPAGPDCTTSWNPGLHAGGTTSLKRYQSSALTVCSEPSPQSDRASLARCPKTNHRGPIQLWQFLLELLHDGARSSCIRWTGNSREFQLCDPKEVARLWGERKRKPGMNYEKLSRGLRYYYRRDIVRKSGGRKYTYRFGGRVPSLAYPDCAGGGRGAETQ
As to conditions: protein: recombinant; tags: N-terminal GST; dsDNA, one strand shown. The method, boiled down:
as §1

For the next experiment, the target named is T11, ELF3 (Homo sapiens, UniProt P78545 1-371).
T11 sequence: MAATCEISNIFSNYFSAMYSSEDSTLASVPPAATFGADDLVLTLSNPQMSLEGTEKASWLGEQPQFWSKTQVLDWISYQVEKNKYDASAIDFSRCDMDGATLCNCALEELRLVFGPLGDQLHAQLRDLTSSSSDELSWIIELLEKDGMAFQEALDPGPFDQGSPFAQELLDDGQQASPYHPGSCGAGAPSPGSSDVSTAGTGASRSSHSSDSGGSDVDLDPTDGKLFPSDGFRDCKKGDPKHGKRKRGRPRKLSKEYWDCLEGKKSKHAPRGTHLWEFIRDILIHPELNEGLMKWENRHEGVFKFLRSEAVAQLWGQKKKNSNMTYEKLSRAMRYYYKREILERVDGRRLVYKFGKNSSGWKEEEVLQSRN
The settings on record: protein: recombinant; tags: N-terminal GST; dsDNA, one strand shown. The method, boiled down:
as §1

A further experiment has as its target CRX (Homo sapiens, UniProt O43186 1-299). As to conditions: protein: recombinant; tags: N-terminal GST; dsDNA, one strand shown. In short, it runs like this: as §1
A further experiment concerns the target ETV1 (Homo sapiens, UniProt P50549 1-477). The settings on record: protein: recombinant; tags: N-terminal GST; dsDNA, one strand shown. In short, it runs like this:
as §1

Sequence of ELF4 (Q99607 whole entry): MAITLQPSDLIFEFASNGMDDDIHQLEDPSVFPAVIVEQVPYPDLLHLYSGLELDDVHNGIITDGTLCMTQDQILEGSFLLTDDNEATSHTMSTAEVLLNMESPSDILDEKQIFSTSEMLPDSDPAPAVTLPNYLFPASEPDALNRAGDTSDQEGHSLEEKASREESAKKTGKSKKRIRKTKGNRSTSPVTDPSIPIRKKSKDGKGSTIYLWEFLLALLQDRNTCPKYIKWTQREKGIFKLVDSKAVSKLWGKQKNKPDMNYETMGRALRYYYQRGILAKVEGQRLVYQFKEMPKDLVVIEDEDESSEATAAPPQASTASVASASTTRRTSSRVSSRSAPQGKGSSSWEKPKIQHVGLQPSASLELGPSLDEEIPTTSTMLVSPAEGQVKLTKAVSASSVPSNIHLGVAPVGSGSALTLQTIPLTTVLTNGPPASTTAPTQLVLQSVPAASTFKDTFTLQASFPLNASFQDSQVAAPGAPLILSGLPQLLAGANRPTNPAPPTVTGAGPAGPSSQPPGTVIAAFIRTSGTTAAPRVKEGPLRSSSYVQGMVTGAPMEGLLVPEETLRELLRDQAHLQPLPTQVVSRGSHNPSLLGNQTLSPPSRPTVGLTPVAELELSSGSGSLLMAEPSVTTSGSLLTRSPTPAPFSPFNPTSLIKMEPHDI
Sequence of SPIB (Q01892 whole entry): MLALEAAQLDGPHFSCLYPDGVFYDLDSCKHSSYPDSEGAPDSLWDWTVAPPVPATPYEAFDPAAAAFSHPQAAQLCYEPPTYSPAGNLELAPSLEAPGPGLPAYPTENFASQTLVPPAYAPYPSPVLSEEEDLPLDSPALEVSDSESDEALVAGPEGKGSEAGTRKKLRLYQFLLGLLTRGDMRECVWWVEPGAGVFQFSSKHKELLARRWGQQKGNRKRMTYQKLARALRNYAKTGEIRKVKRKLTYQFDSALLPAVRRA
Sequence of ELF1 (P32519 whole entry): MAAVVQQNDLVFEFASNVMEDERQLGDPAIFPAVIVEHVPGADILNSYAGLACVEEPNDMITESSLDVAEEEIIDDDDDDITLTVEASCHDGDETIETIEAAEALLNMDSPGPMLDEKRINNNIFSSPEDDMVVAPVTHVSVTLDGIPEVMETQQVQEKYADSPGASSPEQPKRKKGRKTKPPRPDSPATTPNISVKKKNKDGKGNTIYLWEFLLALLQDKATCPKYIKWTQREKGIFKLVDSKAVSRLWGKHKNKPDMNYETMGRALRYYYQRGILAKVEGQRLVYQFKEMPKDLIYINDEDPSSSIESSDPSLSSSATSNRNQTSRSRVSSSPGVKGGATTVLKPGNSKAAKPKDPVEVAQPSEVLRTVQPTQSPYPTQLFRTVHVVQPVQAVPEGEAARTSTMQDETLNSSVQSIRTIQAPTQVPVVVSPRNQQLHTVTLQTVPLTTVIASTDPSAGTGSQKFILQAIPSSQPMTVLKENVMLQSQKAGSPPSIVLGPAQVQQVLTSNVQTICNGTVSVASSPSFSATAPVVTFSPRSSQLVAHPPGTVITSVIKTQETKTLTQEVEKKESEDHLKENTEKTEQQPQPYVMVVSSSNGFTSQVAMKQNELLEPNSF
Sequence of ETV5 (P41161 whole entry): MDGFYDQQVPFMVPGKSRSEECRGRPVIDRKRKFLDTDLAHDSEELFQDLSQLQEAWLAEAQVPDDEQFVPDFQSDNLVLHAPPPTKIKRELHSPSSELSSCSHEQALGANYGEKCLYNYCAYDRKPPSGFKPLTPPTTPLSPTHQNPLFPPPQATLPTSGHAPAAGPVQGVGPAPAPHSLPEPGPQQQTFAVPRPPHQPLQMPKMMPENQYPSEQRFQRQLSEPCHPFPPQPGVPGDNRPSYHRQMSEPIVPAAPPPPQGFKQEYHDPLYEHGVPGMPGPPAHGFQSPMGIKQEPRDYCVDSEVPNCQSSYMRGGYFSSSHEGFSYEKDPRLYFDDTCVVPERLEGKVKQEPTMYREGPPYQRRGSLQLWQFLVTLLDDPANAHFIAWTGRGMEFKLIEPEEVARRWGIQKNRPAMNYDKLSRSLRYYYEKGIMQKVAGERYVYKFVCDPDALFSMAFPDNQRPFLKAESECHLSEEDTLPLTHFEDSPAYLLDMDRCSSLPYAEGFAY
Sequence of HSF1 (Q00613 whole entry): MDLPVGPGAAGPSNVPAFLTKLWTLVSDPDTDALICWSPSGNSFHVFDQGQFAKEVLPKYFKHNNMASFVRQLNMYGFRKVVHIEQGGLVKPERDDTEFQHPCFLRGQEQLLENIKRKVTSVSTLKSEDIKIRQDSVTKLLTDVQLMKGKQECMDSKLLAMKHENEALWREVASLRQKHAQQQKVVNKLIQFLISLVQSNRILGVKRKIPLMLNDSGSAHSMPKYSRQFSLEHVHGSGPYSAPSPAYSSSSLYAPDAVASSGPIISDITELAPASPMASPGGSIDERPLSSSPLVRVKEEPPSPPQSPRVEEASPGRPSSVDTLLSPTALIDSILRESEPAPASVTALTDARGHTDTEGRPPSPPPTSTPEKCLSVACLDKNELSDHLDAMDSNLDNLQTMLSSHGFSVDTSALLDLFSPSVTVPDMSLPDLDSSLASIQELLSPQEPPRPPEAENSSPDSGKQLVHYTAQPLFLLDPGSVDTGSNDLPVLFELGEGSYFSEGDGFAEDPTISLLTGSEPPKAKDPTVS
Sequence of CRX (O43186 whole entry): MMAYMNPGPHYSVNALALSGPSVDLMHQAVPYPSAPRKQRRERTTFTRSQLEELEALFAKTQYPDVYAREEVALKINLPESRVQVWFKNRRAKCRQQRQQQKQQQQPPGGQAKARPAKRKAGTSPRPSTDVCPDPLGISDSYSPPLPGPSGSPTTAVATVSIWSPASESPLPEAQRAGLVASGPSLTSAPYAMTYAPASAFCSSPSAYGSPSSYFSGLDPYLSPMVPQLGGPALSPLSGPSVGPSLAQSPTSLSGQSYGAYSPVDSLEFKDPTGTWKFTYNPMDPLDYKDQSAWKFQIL
Sequence of ETV1 (P50549 whole entry): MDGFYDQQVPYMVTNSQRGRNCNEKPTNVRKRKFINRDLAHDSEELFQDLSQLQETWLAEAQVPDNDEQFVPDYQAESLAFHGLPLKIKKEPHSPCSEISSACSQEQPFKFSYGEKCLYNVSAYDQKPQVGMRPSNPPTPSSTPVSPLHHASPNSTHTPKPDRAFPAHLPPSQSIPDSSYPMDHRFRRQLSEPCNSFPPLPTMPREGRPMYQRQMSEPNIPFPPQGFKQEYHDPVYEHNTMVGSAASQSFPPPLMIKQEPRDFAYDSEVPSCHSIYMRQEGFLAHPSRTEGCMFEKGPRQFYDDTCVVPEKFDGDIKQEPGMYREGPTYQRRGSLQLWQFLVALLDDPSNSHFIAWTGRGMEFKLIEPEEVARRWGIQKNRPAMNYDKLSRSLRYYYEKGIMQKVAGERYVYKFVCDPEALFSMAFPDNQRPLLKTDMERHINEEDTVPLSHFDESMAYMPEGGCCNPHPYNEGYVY

With CTCTAA, the binding signal with FLI1 is 1.3 fold enrichment (6-mer frequency, TF over GST control); with ELK1, 1.33 fold enrichment (6-mer frequency, TF over GST control); with GABPA, 1.28 fold enrichment (6-mer frequency, TF over GST control); with ERG, 1.32 fold enrichment (6-mer frequency, TF over GST control); with ELF1 it was 1.37 fold enrichment (6-mer frequency, TF over GST control); with EHF it was 1.41 fold enrichment (6-mer frequency, TF over GST control). Besides, the binding signal with SPI1 is 1.35 fold enrichment (6-mer frequency, TF over GST control); with SPIB, 1.25 fold enrichment (6-mer frequency, TF over GST control); with ELK3 it was 1.43 fold enrichment (6-mer frequency, TF over GST control); with FEV it was 1.29 fold enrichment (6-mer frequency, TF over GST control); in the experiment with ETV5, 1.37 fold enrichment (6-mer frequency, TF over GST control); in the experiment with HSF1, 1.49 fold enrichment (6-mer frequency, TF over GST control). Further, the binding signal was 1.6 fold enrichment (6-mer frequency, TF over GST control) with SPIC; 1.31 fold enrichment (6-mer frequency, TF over GST control) in the experiment with ELF4; 1.22 fold enrichment (6-mer frequency, TF over GST control) with ELK4; 1.37 fold enrichment (6-mer frequency, TF over GST control) with ETV2; 1.5 fold enrichment (6-mer frequency, TF over GST control) in the experiment with ELF3; 2 fold enrichment (6-mer frequency, TF over GST control) with CRX. The binding signal in the experiment with ETV1 is 1.32 fold enrichment (6-mer frequency, TF over GST control).
